Assay results reported in PubChem BioAssay (Tox21).
Inconclusive results are not listed. Calls of active or inactive are those of the source. The call rests on the fitted dose curve; in most records, active means well fitted curve in the direction sought with a large enough effect in the repeat runs; inconclusive means weak or mixed curves; inactive means no such curve, though single readings can be large; an effect the other way counts as inactive or inconclusive.

Tests used:
[1] = A CellTox Green Cytotoxicity Assay to monitor cytotoxicity in HEK293 cells - 40 hour (AID 1224871); further: nearly all actives have a fitted effect of over 45% in size; further: potency means the concentration at half of the fitted maximal effect
In short: (§1)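 Dead-cell fluorescence measured kinetically: asymmetric cyanine dye, HEK293, 600 cells/well, 5 h settle, 23 nL cpd/DMSO, 37 C, reads 0–40 h every 8 h.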

[2] = qHTS RealTime-Glo MT Cell Viability Assay in HEK293 cells - 16 hour (AID 1224872); further: top concentration of the series differs between compounds; nearly all actives have a fitted effect of over 50% in size
In short: (§2)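 Quantitative high-throughput screen of the Tox21 10K library in HEK293: cells and RealTime-Glo reagents plated together, compound added at 5 h, luminescence monitored through 40 h at 37 C.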

[3] = qHTS RealTime-Glo MT Cell Viability Assay in HepG2 cells - 8 hour (AID 1224873); further: nearly all actives have a fitted effect of over 55% in size
In short: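 Real-time viability: cells seeded at 600 per well together with NanoLuc and cell-permeant prosubstrate, compounds added after 5 h incubation. Luminescence tracked at 0, 8, 16, 24, 32 and 40 h of exposure.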

[4] = qHTS RealTime-Glo MT Cell Viability Assay in HEK293 cells - 40 hour (AID 1224874); conditions: RealTime-Glo luminescence; max response: active compounds read low; further: nearly all actives have a fitted effect of over 50% in size
In short: (§3)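 600 HEK293 cells per well, dispensed already mixed with RealTime-Glo MT reagents. Compound dosing came 5 h later. The same wells were read for luminescence at 0, 8, 16, 24, 32 and 40 h of exposure at 37 C.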

[5] = A CellTox Green Cytotoxicity Assay to monitor cytotoxicity in HEK293 cells - 24 hour (AID 1224875); further: series mostly up to about 77 µM; nearly all actives have a fitted effect of over 45% in size
In short: as §1

[6] = qHTS RealTime-Glo MT Cell Viability Assay in HepG2 cells - 32 hour (AID 1224877); further: nearly all actives have a fitted effect of over 55% in size
In short: (§4)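 Compound treatment began 5 h after plating HepG2 cells (600/well) with NanoLuc luciferase and prosubstrate. Plates stayed at 37 C for 40 h; luminescence was captured at six time points, 0 h through 40 h.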

[7] = qHTS RealTime-Glo MT Cell Viability Assay in HEK293 cells - 0 hour (AID 1224880); further: top concentration of the series differs between compounds; nearly all actives have a fitted effect of over 45% in size
In short: as §3

[8] = A CellTox Green Cytotoxicity Assay to monitor cytotoxicity in HEK293 cells - 32 hour (AID 1224881); further: nearly all actives have a fitted effect of over 40% in size; further: potency means the concentration at half of the fitted maximal effect
In short: as §1

[9] = A CellTox Green Cytotoxicity Assay to monitor cytotoxicity in HEK293 cells - 8 hour (AID 1224884); further: nearly all actives have a fitted effect of over 35% in size; further: potency means the concentration at half of the fitted maximal effect
In short: as §1

[10] = qHTS RealTime-Glo MT Cell Viability Assay in HepG2 cells - 16 hour (AID 1224885); further: nearly all actives have a fitted effect of over 50% in size
In short: as §4

[11] = qHTS RealTime-Glo MT Cell Viability Assay in HEK293 cells - 24 hour (AID 1224886); further: top concentration of the series differs between compounds; nearly all actives have a fitted effect of over 50% in size
In short: as §2

[12] = qHTS RealTime-Glo MT Cell Viability Assay in HEK293 cells - 8 hour (AID 1224887)
In short: as §3

[13] = A CellTox Green Cytotoxicity Assay to monitor cytotoxicity in HEK293 cells - 16 hour (AID 1224888); further: nearly all actives have a fitted effect of over 35% in size
In short: as §1

[14] = qHTS RealTime-Glo MT Cell Viability Assay in HepG2 cells - 0 hour (AID 1224889); further: nearly all actives have a fitted effect of over 50% in size
In short: as §4

[15] = A CellTox Green Cytotoxicity Assay to monitor cytotoxicity in HepG2 cells - 16 hour (AID 1224876); further: nearly all actives have a fitted effect of over 45% in size
In short: (§5)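 First, HepG2 cells (600/well) mixed with reagent were plated; second, after 5 h at 37 C they received compounds via pintool; third, fluorescence was measured at 0 h through 40 h at 8 h intervals.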

[16] = A CellTox Green Cytotoxicity Assay to monitor cytotoxicity in HepG2 cells - 24 hour (AID 1224878); further: nearly all actives have a fitted effect of over 45% in size
In short: as §5

[17] = A CellTox Green Cytotoxicity Assay to monitor cytotoxicity in HepG2 cells - 0 hour (AID 1224882); further: nearly all actives have a fitted effect of over 35% in size
In short: as §5

[18] = A CellTox Green Cytotoxicity Assay to monitor cytotoxicity in HepG2 cells - 8 hour (AID 1224890); further: nearly all actives have a fitted effect of over 45% in size
In short: as §5

[19] = A CellTox Green Cytotoxicity Assay to monitor cytotoxicity in HepG2 cells - 40 hour (AID 1224879); further: nearly all actives have a fitted effect of over 40% in size
In short: as §5

[20] = A CellTox Green Cytotoxicity Assay to monitor cytotoxicity in HepG2 cells - 32 hour (AID 1224883); further: nearly all actives have a fitted effect of over 50% in size
In short: as §5
On the % scale 0 is the no-effect control and ±100 the full control effect.

CC(=C(CCOC(=O)C(C)C)SSC(CCOC(=O)C(C)C)=C(C)N(C=O)Cc1cnc(C)nc1N)N(C=O)Cc1cnc(C)nc1N
inactive: Potency [1] | Potency [2] | outcome [3] | max response [4] 3.74% | outcome [5] | outcome [6] | Potency [7] | Potency [8] | Potency [9] | outcome [10] | Potency [11] | Potency [12] | outcome [13] | Potency [14]

COc1ccc2c(c1OC)C(=O)O[C@@H]2[C@H]1c2c(cc3c(c2OC)OCO3)CCN1C
inactive: Potency [1] | Potency [2] | outcome [3] | outcome [5] | outcome [15] | outcome [16] | Potency [7] | Potency [8] | outcome [17] | Potency [12] | outcome [13] | Potency [14] | outcome [18]

O=Cc1ccc(Cl)c(Cl)c1
inactive: Potency [1] | outcome [3] | outcome [5] | outcome [15] | outcome [6] | outcome [16] | Potency [19] | Potency [7] | Potency [8] | outcome [17] | Potency [20] | Potency [9] | outcome [10] | Potency [11] | Potency [12] | Potency [14] | outcome [18]

COc1ccc(S(=O)(=O)N2c3ccc(Cl)cc3[C@@](O)(c3ccccc3Cl)[C@H]2C(=O)N2CCC[C@@H]2C(N)=O)cc1OC
inactive: Potency [1] | outcome [3] | outcome [5] | outcome [15] | outcome [6] | outcome [16] | Potency [19] | Potency [7] | Potency [8] | outcome [17] | Potency [20] | outcome [10] | outcome [13] | Potency [14] | outcome [18]

CC(=O)Nc1cccc(C)c1
inactive: Potency [1] | outcome [3] | outcome [5] | outcome [15] | outcome [6] | outcome [16] | Potency [19] | Potency [7] | Potency [8] | outcome [17] | Potency [20] | Potency [9] | outcome [10] | outcome [13] | Potency [14] | outcome [18]

C#CC(C)N(C)C(=O)Nc1ccc(Cl)cc1 (stereo not drawn)
inactive: Potency [1] | outcome [3] | outcome [5] | outcome [15] | outcome [16] | Potency [19] | Potency [7] | Potency [8] | outcome [17] | Potency [20] | Potency [9] | outcome [10] | outcome [13] | Potency [14] | outcome [18]

CCCCCCCCC1CCC(=O)O1 (stereo not drawn)
inactive: Potency [1] | Potency [2] | outcome [3] | max response [4] -1.86% | outcome [5] | outcome [15] | outcome [16] | Potency [19] | Potency [7] | Potency [8] | Potency [20] | Potency [9] | outcome [10] | Potency [11] | Potency [12] | outcome [13] | Potency [14] | outcome [18]

Cc1cccc2nccnc12
inactive: Potency [2] | outcome [3] | max response [4] 6.74% | outcome [15] | outcome [6] | outcome [16] | Potency [19] | Potency [7] | outcome [17] | Potency [20] | Potency [9] | outcome [10] | Potency [12] | Potency [14] | outcome [18]
active: Potency [1] 24.5 µM | Potency [8] 24.5 µM

CC(=O)c1sc(C)nc1C
inactive: Potency [1] | Potency [2] | outcome [3] | max response [4] -23.3% | outcome [5] | outcome [6] | outcome [16] | Potency [19] | Potency [7] | Potency [8] | outcome [17] | Potency [20] | Potency [9] | Potency [11] | Potency [12] | outcome [13] | outcome [18]

OCCC(F)(F)C(F)(F)C(F)(F)C(F)(F)C(F)(F)C(F)(F)C(F)(F)C(F)(F)F
inactive: Potency [1] | Potency [2] | outcome [3] | outcome [5] | outcome [15] | outcome [6] | outcome [16] | Potency [19] | Potency [7] | Potency [8] | Potency [20] | outcome [10] | Potency [12] | outcome [13] | Potency [14] | outcome [18]

CCN1CCc2nc(N)oc2CC1
inactive: Potency [1] | Potency [2] | outcome [3] | max response [4] 0.505% | outcome [5] | outcome [15] | outcome [16] | Potency [19] | Potency [7] | Potency [8] | Potency [20] | Potency [9] | outcome [10] | Potency [11] | Potency [12] | Potency [14] | outcome [18]

CCCCOCCOC(=O)COc1nc(Cl)c(Cl)cc1Cl
active: Potency [9] 38.9 µM
inactive: Potency [1] | Potency [2] | max response [4] 7.86% | outcome [5] | outcome [15] | outcome [6] | outcome [16] | Potency [19] | Potency [7] | Potency [8] | outcome [17] | Potency [20] | outcome [10] | Potency [11] | Potency [12] | outcome [13] | outcome [18]
